Results filed as inconclusive are left out. Activity calls are given as the source filed them. Calls follow the shape of the dose curve; as a rule, active = well fitted curve in the direction sought with a large enough effect in the repeat runs; inconclusive = weak or mixed curves; inactive = no such curve, though single readings can be large; an effect the other way counts as inactive or inconclusive.
Legend:
[1] = qHTS RealTime-Glo MT Cell Viability Assay in HepG2 cells - 40 hour (AID 1224870); also: nearly all actives have a fitted effect of over 50% in size
Summary of the method: (§1)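 HepG2 cells (600/well) mixed with RealTime-Glo MT reagent, settled 5 h at 37 C/5% CO2 before compound addition. Nonlytic NanoLuc luminescence from viable-cell prosubstrate reduction read repeatedly during 40 h treatment at 37 C.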

[2] = A CellTox Green Cytotoxicity Assay to monitor cytotoxicity in HEK293 cells - 40 hour (AID 1224871); also: nearly all actives have a fitted effect of over 45% in size
Summary of the method: (§2)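 HEK293 cells premixed with CellTox Green dye were seeded at 600 cells/well and left 5 h at 37 C/5% CO2 before pin transfer of 23 nL compound in DMSO. Fluorescence from dye bound to dead-cell DNA was read during 40 h treatment.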

[3] = qHTS RealTime-Glo MT Cell Viability Assay in HepG2 cells - 8 hour (AID 1224873); also: nearly all actives have a fitted effect of over 55% in size
Summary of the method: as §1

[4] = qHTS RealTime-Glo MT Cell Viability Assay in HEK293 cells - 40 hour (AID 1224874); conditions: RealTime-Glo luminescence; max response: hits give low values; also: nearly all actives have a fitted effect of over 50% in size
Summary of the method: (§3)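 HEK293 cells mixed with RealTime-Glo reagents (NanoLuc plus cell-permeant prosubstrate) at 600 cells/well, preincubated 5 h at 37 C/5% CO2, then given 23 nL compound in DMSO. Nonlytic luminescence from viable cells was read at 0, 8, 16, 24, 32 and 40 h.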

[5] = A CellTox Green Cytotoxicity Assay to monitor cytotoxicity in HEK293 cells - 24 hour (AID 1224875); also: series mostly up to about 77 µM; nearly all actives have a fitted effect of over 45% in size
Summary of the method: as §2

[6] = A CellTox Green Cytotoxicity Assay to monitor cytotoxicity in HepG2 cells - 16 hour (AID 1224876); also: nearly all actives have a fitted effect of over 45% in size
Summary of the method: (§4)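 HepG2 cells were seeded together with the CellTox Green dye at 600 cells/well, left 5 h at 37 C/5% CO2, then given compounds in DMSO. Fluorescence from dye bound to dead-cell DNA was read repeatedly over 40 h of treatment at 37 C.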

[7] = qHTS RealTime-Glo MT Cell Viability Assay in HepG2 cells - 32 hour (AID 1224877); also: nearly all actives have a fitted effect of over 55% in size
Summary of the method: (§5)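 Real-time, nonlytic viability: 600 HepG2 cells/well mixed with NanoLuc enzyme plus prosubstrate; 5 h settle, compound (DMSO) added by pintool; luminescence monitored over 40 h at 37 C.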

[8] = A CellTox Green Cytotoxicity Assay to monitor cytotoxicity in HepG2 cells - 24 hour (AID 1224878); also: nearly all actives have a fitted effect of over 45% in size
Summary of the method: as §4

[9] = A CellTox Green Cytotoxicity Assay to monitor cytotoxicity in HepG2 cells - 40 hour (AID 1224879); also: nearly all actives have a fitted effect of over 40% in size
Summary of the method: as §4

[10] = qHTS RealTime-Glo MT Cell Viability Assay in HEK293 cells - 0 hour (AID 1224880)
Summary of the method: as §3

[11] = A CellTox Green Cytotoxicity Assay to monitor cytotoxicity in HEK293 cells - 32 hour (AID 1224881); also: nearly all actives have a fitted effect of over 40% in size
Summary of the method: as §2

[12] = A CellTox Green Cytotoxicity Assay to monitor cytotoxicity in HepG2 cells - 0 hour (AID 1224882); also: nearly all actives have a fitted effect of over 35% in size
Summary of the method: as §4

[13] = A CellTox Green Cytotoxicity Assay to monitor cytotoxicity in HepG2 cells - 32 hour (AID 1224883); also: nearly all actives have a fitted effect of over 50% in size
Summary of the method: as §4

[14] = A CellTox Green Cytotoxicity Assay to monitor cytotoxicity in HEK293 cells - 8 hour (AID 1224884); also: nearly all actives have a fitted effect of over 35% in size
Summary of the method: as §2

[15] = qHTS RealTime-Glo MT Cell Viability Assay in HepG2 cells - 16 hour (AID 1224885); also: nearly all actives have a fitted effect of over 50% in size
Summary of the method: as §5

[16] = qHTS RealTime-Glo MT Cell Viability Assay in HEK293 cells - 24 hour (AID 1224886)
Summary of the method: (§6)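 Cells + reagent dispensed (600 cells/well, HEK293) → 5 h at 37 C/5% CO2 → 23 nL compound in DMSO pinned → 40 h at 37 C → luminescence read at 0, 8, 16, 24, 32, 40 h.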

[17] = qHTS RealTime-Glo MT Cell Viability Assay in HEK293 cells - 8 hour (AID 1224887)
Summary of the method: as §3

[18] = A CellTox Green Cytotoxicity Assay to monitor cytotoxicity in HEK293 cells - 16 hour (AID 1224888); also: nearly all actives have a fitted effect of over 35% in size
Summary of the method: as §2

[19] = qHTS RealTime-Glo MT Cell Viability Assay in HepG2 cells - 0 hour (AID 1224889); also: nearly all actives have a fitted effect of over 50% in size
Summary of the method: as §5

[20] = qHTS RealTime-Glo MT Cell Viability Assay in HEK293 cells - 16 hour (AID 1224872)
Summary of the method: as §6
% is scaled to controls: 0 for no effect and ±100 for the full control effect.

CCN(CC)CC(=O)Nc1c(C)cccc1C(=O)OC
inactive: Potency [1] | Potency [2] | Potency [3] | max response [4] 0.513% | Potency [5] | Potency [6] | Potency [7] | Potency [8] | Potency [9] | Potency [10] | Potency [11] | Potency [12] | Potency [13] | Potency [14] | Potency [15] | Potency [16] | Potency [17] | Potency [18] | Potency [19]

CCN(Cc1cccc(S(=O)(=O)O)c1)c1ccc(C(=C2C=CC(=[N+](CC)Cc3cccc(S(=O)(=O)O)c3)C=C2)c2ccccc2S(=O)(=O)[O-])cc1
inactive: Potency [1] | Potency [2] | Potency [20] | Potency [3] | max response [4] -0.266% | Potency [7] | Potency [8] | Potency [9] | Potency [10] | Potency [11] | Potency [12] | Potency [13] | Potency [14] | Potency [16] | Potency [17] | Potency [18] | Potency [19]

Cc1ccc(Cl)cc1N
inactive: Potency [1] | Potency [2] | Potency [3] | max response [4] 4.39% | Potency [5] | Potency [6] | Potency [7] | Potency [8] | Potency [9] | Potency [10] | Potency [11] | Potency [12] | Potency [13] | Potency [16] | Potency [17] | Potency [18] | Potency [19]

CCN(CC)CCOC(=O)C(c1ccccc1)c1ccccc1
inactive: Potency [1] | Potency [2] | Potency [20] | Potency [3] | max response [4] 0.0208% | Potency [7] | Potency [8] | Potency [9] | Potency [10] | Potency [11] | Potency [12] | Potency [14] | Potency [15] | Potency [16] | Potency [18] | Potency [19]

COc1cc(S(=O)(=O)Nc2ccccc2)c(OC)cc1N
inactive: Potency [1] | Potency [2] | Potency [20] | max response [4] -20.8% | Potency [5] | Potency [6] | Potency [8] | Potency [9] | Potency [10] | Potency [11] | Potency [12] | Potency [13] | Potency [14] | Potency [16] | Potency [17] | Potency [18] | Potency [19]

CN=C(N)NC(=O)Nc1c(C)cccc1C
inactive: Potency [1] | Potency [2] | Potency [20] | Potency [3] | max response [4] 5.93% | Potency [7] | Potency [9] | Potency [10] | Potency [11] | Potency [12] | Potency [13] | Potency [14] | Potency [16] | Potency [17] | Potency [18] | Potency [19]

CCN(CC)c1cccc(O)c1
inactive: Potency [1] | Potency [2] | Potency [3] | max response [4] 7.38% | Potency [5] | Potency [6] | Potency [7] | Potency [8] | Potency [9] | Potency [10] | Potency [11] | Potency [12] | Potency [13] | Potency [14] | Potency [16] | Potency [17] | Potency [18] | Potency [19]

O=C(O)c1ccc(O)cc1O
inactive: Potency [1] | Potency [2] | Potency [20] | Potency [3] | max response [4] -2.47% | Potency [7] | Potency [8] | Potency [9] | Potency [10] | Potency [11] | Potency [12] | Potency [13] | Potency [14] | Potency [16] | Potency [17] | Potency [18] | Potency [19]

O=C(O)CN1C(=O)c2cccc3cccc(c23)C1=O
inactive: Potency [1] | Potency [2] | Potency [20] | Potency [3] | max response [4] 9% | Potency [6] | Potency [8] | Potency [9] | Potency [10] | Potency [11] | Potency [12] | Potency [14] | Potency [15] | Potency [16] | Potency [17] | Potency [18] | Potency [19]

C=CCOC(=O)COCCC(C)C
inactive: Potency [1] | Potency [2] | Potency [3] | max response [4] -1.87% | Potency [5] | Potency [6] | Potency [7] | Potency [8] | Potency [9] | Potency [10] | Potency [11] | Potency [12] | Potency [13] | Potency [14] | Potency [15] | Potency [16] | Potency [18] | Potency [19]

O=C(O)c1cccc(C[C@@H]2COc3ccc(OCc4nc5cc(F)ccc5s4)cc3[C@@H]2O)c1
inactive: Potency [1] | Potency [3] | max response [4] 4.74% | Potency [5] | Potency [6] | Potency [7] | Potency [8] | Potency [9] | Potency [10] | Potency [11] | Potency [13] | Potency [14] | Potency [15] | Potency [16] | Potency [17] | Potency [18] | Potency [19]
